Measurements as given in the supplement of paper PMC12494721.
Counter-ions that a name gives are not always drawn.

Assays:
Details in all cases: incubation time: 27 h, anaerobic, 37 °C;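 for the amine columns active = adjusted P below 0.05 in both replicates with a change the same way and a mean fold change under 0.8 or over 1.25; inactive = the rest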
[1] = tested on: Clostridium sporogenes DSM 1664; assay: growth (OD595) fold change vs plate DMSO controls (fold change (ratio)); higher = more growth
How it was run: (§1)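 To obtain OD, 595 nm absorbance readings were blank-subtracted, corrected for compound background using 20 µM compound solutions in water, and multiplied by a calibration factor of 5. They came from 96-well mGAM cultures grown anaerobically for 27 h at 37 °C and shaken before reading. Growth is the fold change relative to the median of plate DMSO controls. Two biological replicates were averaged, and fold changes above 1.5 were set to NA.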

Escherichia coli IAI1 [2] = assay: as above
How it was run: as §1

[3] = tested on: Klebsiella aerogenes DSM 30053; assay: as above
How it was run: as §1

[4] = tested on: Ruminococcus gnavus DSM 108212; assay: as above
How it was run: as §1

[5] = tested on: Klebsiella aerogenes DSM 30053; assay: fold change of Histamine concentration vs plate DMSO controls (fold change (ratio)); higher = more amine produced, active = hit call of the paper (significant change in both replicates, either direction)
How it was run: (§2)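 Anaerobic mGAM cultures of four gut bacterial strains were grown at 37 °C for 27 h in 80 µL wells, starting at OD 0.1 before 1:1 dilution. Compounds were at 20 µM final (sweeteners 50 µM). Whole cultures were extracted with cold acetonitrile/methanol containing 0.1% formic acid and centrifuged. Amines were quantified by LC–triple-quadrupole MS (dynamic MRM) against external calibration curves and drift-corrected within batch. Each value is the fold change versus plate DMSO controls, averaged over 2 biological replicates.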

[6] = tested on: Clostridium sporogenes DSM 1664; assay: fold change of Tryptamine concentration vs plate DMSO controls (fold change (ratio)); higher = more amine produced, active = hit call of the paper (significant change in both replicates, either direction)
How it was run: as §2

[7] = tested on: Ruminococcus gnavus DSM 108212; assay: as above
How it was run: as §2

Escherichia coli IAI1 [8] = assay: fold change of Putrescine concentration vs plate DMSO controls (fold change (ratio)); higher = more amine produced, active = hit call of the paper (significant change in both replicates, either direction)
How it was run: as §2

[9] = tested on: Klebsiella aerogenes DSM 30053; assay: as above
How it was run: as §2

Escherichia coli IAI1 [10] = assay: fold change of Cadaverine concentration vs plate DMSO controls (fold change (ratio)); higher = more amine produced, active = hit call of the paper (significant change in both replicates, either direction)
How it was run: as §2

[11] = tested on: Klebsiella aerogenes DSM 30053; assay: as above
How it was run: as §2

[12] = tested on: Ruminococcus gnavus DSM 108212; assay: fold change of 2-Phenylethylamine concentration vs plate DMSO controls (fold change (ratio)); higher = more amine produced, active = hit call of the paper (significant change in both replicates, either direction)
How it was run: as §2

Row | SMILES | growth [1] | growth (Escherichia coli IAI1 [2]) | growth [3] | growth [4] | fold change of Histamine concentration [5] | fold change of Tryptamine concentration [6] | fold change of Tryptamine concentration [7] | fold change of Putrescine concentration (Escherichia coli IAI1 [8]) | fold change of Putrescine concentration [9] | fold change of Cadaverine concentration (Escherichia coli IAI1 [10]) | fold change of Cadaverine concentration [11] | fold change of 2-Phenylethylamine concentration [12]
1 | CNCC[C@@H](Oc1cccc2ccccc12)c1cccs1 [(R)-Duloxetine hydrochloride] (20 µM) | 1.03 | 1.07 | 0.994 | 0.9 | 1.01 (inactive) | 0.986 (inactive) | 0.979 (inactive) | 1.04 (inactive) | 0.994 (inactive) | 0.952 (inactive) | 0.986 (inactive) | 1.02 (inactive)
2 | CC(C)[C@H]1CC[C@H](C(=O)N[C@H](Cc2ccccc2)C(=O)O)CC1 [Nateglinide] (20 µM) | 1.11 | 1.22 | 1.02 | 0.903 | 1.01 (inactive) | 0.94 (inactive) | 1.02 (inactive) | 1.2 (inactive) | 1 (inactive) | 0.984 (inactive) | 1 (inactive) | 1.05 (inactive)
3 | Nc1nc(NC2CC2)c2ncn([C@H]3C=C[C@@H](CO)C3)c2n1 [Abacavir sulfate] (20 µM) | 1.25 | 1.05 | 1.02 | 1.02 | 1.04 (inactive) | 0.969 (inactive) | 0.953 (inactive) | 1.03 (inactive) | 1.04 (inactive) | 0.969 (inactive) | 0.992 (inactive) | 0.935 (inactive)
4 | Cc1cc(C2CCCCC2)n(O)c(=O)c1 [Ciclopirox ethanolamine] (20 µM) | 0.962 | 1.05 | 1.06 | 1.13 | 0.978 (inactive) | 1.04 (inactive) | 1.02 (inactive) | 1.06 (inactive) | 0.994 (inactive) | 1 (inactive) | 1 (inactive) | 0.976 (inactive)
5 | OCCOCCN1CCN(C2=Nc3ccccc3Sc3ccccc32)CC1 [Quetiapine hemifumarate] (20 µM) | 0.966 | 1.13 | 1.07 | 0.982 | 0.894 (inactive) | 1 (inactive) | 1.01 (inactive) | 1.09 (inactive) | 0.978 (inactive) | 0.892 (inactive) | 1.03 (inactive) | 0.991 (inactive)
6 | OC(CCN1CCCCC1)(c1ccccc1)C1CC2C=CC1C2 (stereo not given) [Biperiden hydrochloride] (20 µM) | 1.01 | 1.01 | 1.17 | 0.975 | 0.911 (inactive) | 0.995 (inactive) | 0.916 (inactive) | 1.04 (inactive) | 0.999 (inactive) | 0.899 (inactive) | 1.01 (inactive) | 0.935 (inactive)
7 | OCCN1CCN(CCCN2c3ccccc3Sc3ccc(C(F)(F)F)cc32)CC1 [Fluphenazine dihydrochloride] (20 µM) | 1.03 | 1.13 | 1.05 | 0.85 | 0.925 (inactive) | 1.22 (inactive) | 0.878 (inactive) | 1.09 (inactive) | 0.982 (inactive) | 1.11 (inactive) | 1.03 (inactive) | 0.869 (inactive)
8 | CN(Cc1cc(Br)cc(Br)c1N)C1CCCCC1 [Bromhexine hydrochloride] (20 µM) | 0.942 | 0.985 | 0.971 | 0.937 | 1.06 (inactive) | 1.05 (inactive) | 1 (inactive) | 1 (inactive) | 1.03 (inactive) | 1.06 (inactive) | 0.991 (inactive) | 1.07 (inactive)
9 | CCc1cc(C(N)=S)ccn1 [Ethionamide] (20 µM) | 1.09 | 1.05 | 1.03 | 0.995 | 0.962 (inactive) | 1 (inactive) | 1.02 (inactive) | 1.05 (inactive) | 1 (inactive) | 1 (inactive) | 1.02 (inactive) | 1.01 (inactive)
10 | C[C@]12C=CC(=O)C=C1CC[C@H]1[C@@H]3C[C@@H](O)[C@](O)(C(=O)CO)[C@@]3(C)C[C@H](O)[C@@]12F [Triamcinolone] (20 µM) | 1.01 | 0.986 | 1.02 | 0.944 | 0.954 (inactive) | 0.918 (inactive) | 1.02 (inactive) | 0.976 (inactive) | 1.02 (inactive) | 0.994 (inactive) | 0.992 (inactive) | 1.07 (inactive)
11 | CCCCCCCCc1c(CC)nc2ncnn2c1N (20 µM) | 1.11 | 1.05 | 1.04 | 1.16 | 0.991 (inactive) | 1.03 (inactive) | 0.997 (inactive) | 1.01 (inactive) | 1.01 (inactive) | 1.04 (inactive) | 1.01 (inactive) | 0.968 (inactive)
12 | COc1cc(OC)c(C(=O)CCCN2CCCC2)c(OC)c1 [Buflomedil hydrochloride] (20 µM) | 1.11 | 1.03 | 0.965 | 0.743 | 1.08 (inactive) | 1.08 (inactive) | 1.03 (inactive) | 1.04 (inactive) | 1.02 (inactive) | 1.03 (inactive) | 0.997 (inactive) | 0.992 (inactive)
13 | CCCc1nc2c(C)cc(-c3nc4ccccc4n3C)cc2n1Cc1ccc(-c2ccccc2C(=O)O)cc1 [Telmisartan] (20 µM) | 0.962 | 0.99 | 1.02 | 0.953 | 1.02 (inactive) | 0.911 (inactive) | 0.966 (inactive) | 1.04 (inactive) | 1.01 (inactive) | 1.05 (inactive) | 0.996 (inactive) | 1.01 (inactive)
14 | CCOC(=O)c1ccc(N)cc1 [Benzocaine] (20 µM) | 1.09 | 1.03 | 1.08 | 1.02 | 0.954 (inactive) | 1.1 (inactive) | 1.06 (inactive) | 0.92 (inactive) | 0.969 (inactive) | 1 (inactive) | 1.01 (inactive) | 1.1 (inactive)
15 | CC1(C)O[C@@H]2C[C@H]3[C@@H]4C[C@H](F)C5=CC(=O)C=C[C@]5(C)[C@H]4[C@@H](O)C[C@]3(C)[C@]2(C(=O)CO)O1 [Flunisolide] (20 µM) | 0.942 | 0.993 | 1.03 | 0.998 | 0.949 (inactive) | 1.03 (inactive) | 1.19 (inactive) | 1.05 (inactive) | 1.05 (inactive) | 1.07 (inactive) | 1.09 (inactive) | 1.51 (inactive)
16 | Oc1ccc(OCc2ccccc2)cc1 [Monobenzone] (20 µM) | 1.21 | 0.897 | 1.11 | 1.03 | 0.974 (inactive) | 1.02 (inactive) | 0.872 (inactive) | 0.884 (inactive) | 1.01 (inactive) | 0.978 (inactive) | 0.996 (inactive) | 0.828 (inactive)
17 | CC(C(=O)O)c1ccc(CC2CCCC2=O)cc1 (stereo not given) [Loxoprofen] (20 µM) | 1.24 | 1.03 | 1.06 | 1.13 | 0.95 (inactive) | 1.05 (inactive) | 1 (inactive) | 1.02 (inactive) | 1.02 (inactive) | 0.981 (inactive) | 1.01 (inactive) | 0.997 (inactive)
18 | CN1C(=O)CC(c2ccccc2)C1=O (stereo not given) [Phensuximide] (20 µM) | 0.976 | 1.28 | 0.996 | 1.05 | 1.04 (inactive) | 1.03 (inactive) | 1.03 (inactive) | 1.21 (inactive) | 1.01 (inactive) | 1.01 (inactive) | 0.989 (inactive) | 1.02 (inactive)
19 | CC[C@H](c1ccc(O)cc1)[C@@H](CC)c1ccc(O)cc1 [Hexestrol] (20 µM) | 0.933 | 1.03 | 0.999 | 0.869 | 1.06 (inactive) | 0.609 (active) | 0.789 (active) | 1.05 (inactive) | 1.01 (inactive) | 1.06 (inactive) | 0.989 (inactive) | 0.749 (inactive)
20 | CCOC(=O)[C@H](CCc1ccccc1)N[C@@H](C)C(=O)N(CC(=O)O)C1Cc2ccccc2C1 [Delapril Hydrochloride] (20 µM) | 1.16 | 0.976 | 0.982 | 1.15 | 1.04 (inactive) | 0.958 (inactive) | 0.974 (inactive) | 1 (inactive) | 1.02 (inactive) | 1.01 (inactive) | 0.998 (inactive) | 0.905 (inactive)
21 | CC(CCc1ccccc1)NCC(O)c1ccc(O)c(C(N)=O)c1 (stereo not given) [Labetalol hydrochloride] (20 µM) | 1.09 | 0.963 | 0.974 | 0.85 | 0.944 (inactive) | 1 (inactive) | 0.967 (inactive) | 1.01 (inactive) | 0.996 (inactive) | 0.923 (inactive) | 1 (inactive) | 0.939 (inactive)
22 | CCC1(c2ccccc2)C(=O)NCNC1=O [Primidone] (20 µM) | 0.938 | 0.953 | 0.991 | 1.01 | 1.09 (inactive) | 0.973 (inactive) | 1.02 (inactive) | 0.982 (inactive) | 1.03 (inactive) | 0.999 (inactive) | 0.981 (inactive) | 1.03 (inactive)
23 | O=C(O)c1cc(=O)c2c(OCC(O)COc3cccc4oc(C(=O)O)cc(=O)c34)cccc2o1 [Cromolyn disodium salt] (20 µM) | 1.06 | 1.05 | 1.02 | 1.11 | 0.943 (inactive) | 0.983 (inactive) | 1.04 (inactive) | 0.994 (inactive) | 0.96 (inactive) | 0.99 (inactive) | 0.979 (inactive) | 1.06 (inactive)
24 | CC(=O)c1cc2cccc(OCC(O)CNC(C)C)c2o1 (stereo not given) [Befunolol] (20 µM) | 0.992 | 1.1 | 0.953 | 0.98 | 1.07 (inactive) | 1.06 (inactive) | 1.02 (inactive) | 1.06 (inactive) | 0.972 (inactive) | 0.997 (inactive) | 0.995 (inactive) | 1.06 (inactive)
25 | O=C(O)Cc1sc(-c2ccccc2)nc1-c1ccc(Cl)cc1 [Fentiazac] (20 µM) | 1.09 | 1.06 | 1.06 | 0.808 | 0.945 (inactive) | 0.999 (inactive) | 0.966 (inactive) | 1.04 (inactive) | 0.971 (inactive) | 0.966 (inactive) | 1.03 (inactive) | 1.06 (inactive)
